From the OligoGym collection come the findings set out here.
Note: reference of the scale not given here.

One experiment addresses NAGPA. In words: pooled miR-30 sensor sort-seq; sequence = guide strand. Particulars: shRNA.
With AAGCCGAATAGTGCAAGCCGGA, the sensor-assay potency score (higher = more potent) is -1.15. TTGATGTAGATGCTTCCATTAC showed a sensor-assay potency score (higher = more potent) of -1.88. For TCTCGTCACACTCTGTGGCTTG, the sensor-assay potency score (higher = more potent) is 0.00905. The same measure, in the same setting: for TCGTTGATGTAGATGCTTCCAT the value was -0.346; for TAGGGCAGTAGCAAGTCGTCGT, 0.274. TGTGTCTCGTCACACTCTGTGG: the sensor-assay potency score (higher = more potent) was -1.05. TGTCTCGTCACACTCTGTGGCT registered a sensor-assay potency score (higher = more potent) of -0.832.

In the case of TTCATGCGGAAGAAGCCGCCGT, the sensor-assay potency score (higher = more potent) was -0.589.

The target of the next experiment is NAGS. Described as above. The following applies: shRNA.
In turn, TTGAGGAAGATGATTTTGGTGG registered a sensor-assay potency score (higher = more potent) of -0.197. As for TGTAGCTTTAGAGTGAGTCGAG, the sensor-assay potency score (higher = more potent) came out at 0.177. For the sequence TTATTGAGGAAGATGATTTTGG, the sensor-assay potency score (higher = more potent) was -0.526. TTGCACACCAGGTCCAGGTCGG came in with a sensor-assay potency score (higher = more potent) of -0.37. With TTGATGGGGTTGGTGACCCGGG, the sensor-assay potency score (higher = more potent) was -1.22. Regarding TTTAGAGTGAGTCGAGTTGGGG, the sensor-assay potency score (higher = more potent) is -0.776.

TCACTGTGTTTGAAGTACCAGG registered a sensor-assay potency score (higher = more potent) of -0.966. On to TTGACCAGGTCCACTAGACGGC, for which the sensor-assay potency score (higher = more potent) is -0.973. Still for that read-out and setting: to TTAGAGTGAGTCGAGTTGGGGT belongs -0.187.

In turn, TAGTCGTCCCTGAGCTTCTTGC came in with a sensor-assay potency score (higher = more potent) of -1.38. In the case of TCTACCAGCACCTTGCAGCTCT, the sensor-assay potency score (higher = more potent) was 0.351. In the case of TTACTCAGGACCTTATGACTGC, the sensor-assay potency score (higher = more potent) is -0.0355.

Another experiment deals with NAP1L5. The description is as above. Particulars: shRNA.
TTATAGATGTCATTATACTTTT showed a sensor-assay potency score (higher = more potent) of -1.32. For TTGGCTTCTATCTTATCGCATC, the sensor-assay potency score (higher = more potent) was -1.13. In turn, TATACTTTTTTTCCAGAGCCTG came in with a sensor-assay potency score (higher = more potent) of -1. On the same count and under the same terms, to TTGGATCTTGGCGAGTAGGGGC belongs -0.336; to ATACTTTTTTTCCAGAGCCTGA, -1.24; to TTTTTGAGGGCCAGGACTCGGC, -1.25. Same read-out and setting: for TCTTATCGCATCGCTTCTGCAG the value was -1.

Consider TTCTATCTTATCGCATCGCTTC, for which the sensor-assay potency score (higher = more potent) was -0.589. With TATCTTATCGCATCGCTTCTGC, the sensor-assay potency score (higher = more potent) worked out at 0.0139. Turning to TTGAGGGCCAGGACTCGGCATT, the sensor-assay potency score (higher = more potent) was -1.45. TCTATCTTATCGCATCGCTTCT registered a sensor-assay potency score (higher = more potent) of -0.911.

The next experiment has as its target NARF. The experiment is described as above. Particulars: shRNA.
For ATCCTCGTTGAACAGCTCCTTG, the sensor-assay potency score (higher = more potent) is -0.97. Sequence TTGTTTTCTTACTACATTCCTT had a sensor-assay potency score (higher = more potent) of -0.477. As to TTATTTGAGCAATTTCACCTGA, the sensor-assay potency score (higher = more potent) was 0.612. Sequence TATTTGAGCAATTTCACCTGAT gave a sensor-assay potency score (higher = more potent) of 0.609. Still for that read-out and setting: to AAATCCGCAGCTATCGTCGTAT belongs -0.245; to TTTAGCAGCAAAATAAGGCAAA, -0.927; to TTCTTTTTGACTCTCCAGGATA, -1.07. For the sequence TTTCTTACTACATTCCTTGCGC, the sensor-assay potency score (higher = more potent) turned out to be 0.306. TGGTGCAATCTTGTCTCGCTGT registered a sensor-assay potency score (higher = more potent) of -0.584.
